Results on 43 compounds are retold here after PubChem BioAssay AID1851 (National Center for Advancing Translational Sciences (NCATS), 2009).

Values joined by “and” are separate entries in the source; they are usually repeats but may differ in a detail not shown here. Equal values may be shown once. Among all 16,000 compounds or so, about 5,100 (32%) were called active. About 25% were inconclusive and are not listed. Calls follow the shape of the dose curve; as a rule, active = well fitted curve in the direction sought with a large enough effect; inconclusive = small, poorly fitted or top-dose-only effect, or effect the other way; inactive = no such curve, though single readings can be large or run the other way. Some of the results follow. Some compounds were tested as several samples or in several runs, with calls that do not always agree.
% is scaled to controls: 0 for no effect and ±100 for the full control effect.

Cytochrome P450 3A4 (Homo sapiens), sequence (P08684 whole entry, looked up): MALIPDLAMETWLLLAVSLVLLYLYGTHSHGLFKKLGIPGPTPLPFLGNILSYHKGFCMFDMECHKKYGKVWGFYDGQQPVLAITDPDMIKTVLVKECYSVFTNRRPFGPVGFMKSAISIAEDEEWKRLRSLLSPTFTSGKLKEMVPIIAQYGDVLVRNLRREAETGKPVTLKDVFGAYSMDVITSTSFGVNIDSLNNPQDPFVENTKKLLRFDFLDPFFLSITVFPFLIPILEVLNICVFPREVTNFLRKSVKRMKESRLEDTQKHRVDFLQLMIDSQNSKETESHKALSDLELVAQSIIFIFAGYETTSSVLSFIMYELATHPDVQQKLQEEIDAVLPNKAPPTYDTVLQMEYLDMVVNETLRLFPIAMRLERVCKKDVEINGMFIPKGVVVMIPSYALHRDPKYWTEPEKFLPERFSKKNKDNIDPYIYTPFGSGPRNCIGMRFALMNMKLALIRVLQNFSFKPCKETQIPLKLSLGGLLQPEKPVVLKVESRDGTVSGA

This assay has as its target Cytochrome P450 3A4 (Homo sapiens) (UniProt P08684). Description: Cytochrome panel assay with activity outcomes. Particulars: recombinant CYP, pro-luciferin dealkylation, luminescence, p450-cyp3a4; series mostly up to 57.1 µM; activity, negative = inhibition: at the top concentration.
On to `C=C[C@@H]1CN2CC[C@H]1C[C@H]2[C@H](O)c1ccnc2ccccc12`, for which the activity, negative = inhibition was -1.79% [at 11.4 µM] (inactive).

Take `CC(C)[C@@H](C)/C=C\[C@@H](C)[C@@H]1CC[C@H]2C3=CC=C4C[C@@H](O)CC[C@]4(C)[C@H]3CC[C@]21C`: the “activity, negative = inhibition” value is 10.4% [at 11.4 µM] (inactive).

Turning to `COc1ccc(C(=O)NC2CC3CCCC(C2)N3CC(C)C)cc1OC` (stereo not drawn), the “activity, negative = inhibition” value is 3.52% (inactive).

The AC50 is the concentration at which the activity in the assay is half-maximal. Turning to `S=C=Nc1cccc(C2(N3CCCCC3)CCCCC2)c1`, the half-maximal activity concentration (AC50) was 15.8 µM (active).

Take `COc1ccc(C(=O)OC2C[C@H]3CC[C@@H](C2)N3C)cc1OC` (stereo partly drawn): the activity, negative = inhibition was -8.39% [at 25.6 µM] (inactive).

With `O=[N+]([O-])c1cc(O)c(O)c([N+](=O)[O-])c1`, the activity, negative = inhibition result was “inactive”.

As to `CS(=O)(=O)O[C@H]1CN2CCC1CC2`, the activity, negative = inhibition is -6.57% [at 11.4 µM] (inactive).

For the compound `NCCc1ccc(S(=O)(=O)O)cc1[N+](=O)[O-]`, the activity, negative = inhibition is -7.4% [at 11.4 µM] (inactive).

With `O=C(O)c1cc[c]([Hg][S]c2ncnc3nc[nH]c23)cc1`, the “activity, negative = inhibition” value was -15.7% [at 11.4 µM] (inactive).

For the compound `NCCc1ccc(O)cc1`, the “activity, negative = inhibition” value was -2.1% (inactive).

As to `O=C(O)C[O][Sb][O]CC(=O)O`, the activity, negative = inhibition was -1.8% [at 11.4 µM] (inactive).

As for `C[C@@H]1O[C@H](OC2[C@@H](O)[C@H](O)C(O)[C@H](O)[C@H]2O)[C@@H](N)C[C@@H]1N=C(N)C(=O)O` (stereo partly drawn), the activity, negative = inhibition is 2.45% [at 11.4 µM] (inactive).

For the compound `O=C(Oc1ccc([N+](=O)[O-])cc1)N1CCC(N2CCCCC2)CC1`, the “activity, negative = inhibition” value was -28.2% (inactive).

Consider `C[N+](C)(C)CCO`, for which the “activity, negative = inhibition” value is 10% (inactive).

With `CC12CN3CC(C)(CN(C1)C31CCSCC1)C2=O`, the “activity, negative = inhibition” value is -2.74% (inactive).

Regarding `O=C(O)c1cc(N=Nc2ccc([As](=O)(O)O)cc2)ccc1O`, the activity, negative = inhibition is 1.38% [at 11.4 µM] (inactive).

Regarding `COc1ccc(NC(=O)N2CCCC3(CCN(C(=O)Oc4ccccc4)CC3)C2)cc1`, the half-maximal activity concentration (AC50) is 12.6 µM (active).

Take `CCCCN1C(=O)C(C2c3ccccc3C(=O)N2Cc2ccccc2)C(=O)NC1=S` (stereo not drawn): the AC50 is 2.51 µM (active).

Take `Cc1nccc2c1[nH]c1ccccc12`: the concentration at half-maximal activity (AC50) entry is “inactive and 3.98 µM (active)”.

With `OC1(c2ccc(F)cc2)CCNC1` (stereo not drawn), the “activity, negative = inhibition” value was -2.52% (inactive).

In the case of `C[C@@H]1O[C@@H](O[C@H]2C[C@@H](O)[C@@]3(CO)[C@H]4[C@H](O)C[C@]5(C)[C@@H](C6=CC(=O)OC6)CC[C@]5(O)[C@H]4CC[C@@]3(O)C2)[C@@H](O)[C@H](O)[C@H]1O`, the activity, negative = inhibition was 10.6% [at 11.4 µM] (inactive).

`NCC[C@H](O)C(=O)N[C@H]1C[C@@H](N)[C@@H](O[C@H]2O[C@@H](CN)[C@@H](O)[C@@H](O)[C@@H]2N)[C@@H](O[C@H]2O[C@@H](CO)[C@@H](O)[C@@H]2O)[C@@H]1O`: the activity, negative = inhibition is -10.2% [at 25.6 µM] (inactive).

With `Cc1ccc(S(=O)ON2CCC(C(=O)O)(c3ccccc3)CC2)cc1` (stereo not drawn), the activity, negative = inhibition is -0.254% [at 11.4 µM] (inactive).

In the case of `S=P(C1CCCCC1)(C1CCCCC1)[C@H](c1cccnc1)N1CCCC1`, the AC50 is 3.16 µM (active).

As for `COc1ccccc1N1CCNCC1`, the “activity, negative = inhibition” value is 4.12% (inactive).

For `CCC/C=C(\CCC)C(NP(=O)(c1ccccc1)c1ccccc1)c1ccccc1` (stereo not drawn), the AC50 was 6.31 µM (active).

For the compound `COc1cc([C@@H](O)CN)ccc1O`, the “activity, negative = inhibition” value is -4.97% (inactive).

Turning to `CC(C)c1ccc(C(c2c(O)c3ccccc3oc2=O)c2c(O)c3ccccc3oc2=O)cc1`, the activity, negative = inhibition is -28.5% [at 11.4 µM] (inactive).

Turning to `CCN1C[C@]2(COC)CC[C@H](O)[C@@]34[C@@H]5C[C@H]6[C@@H](OC)[C@H]5[C@](O)(C[C@@H]6OC)[C@@](O)([C@@H](OC)[C@H]23)[C@@H]14`, the “activity, negative = inhibition” value was -10.2% [at 25.6 µM] (inactive).

With `CC(=O)OCC1=C(C(=O)[O-])N2C(=O)[C@@H](NC(=O)CCC[C@@H](N)C(=O)[O-])[C@@H]2SC1.[Zn+2]`, the “activity, negative = inhibition” value is 2.83% (inactive).

As for `C1C[C@@H]2CN(CCCN3CCOCC3)[C@@H](C1)O2`, the activity, negative = inhibition is -5.91% [at 11.4 µM] (inactive).

Turning to `CO[C@H]1[C@H](O)[C@H](O[C@@H]2[C@H](Oc3cccc4c(O)c5c(=O)oc6ccc(C)c7c(=O)oc(c34)c5c67)O[C@@H](C)[C@H](O)[C@H]2O)O[C@@H](C)[C@@H]1O`, the activity, negative = inhibition was -7.43% [at 11.4 µM] (inactive).

With `O=c1oc(Cl)c(Cl)c2ccccc12`, the “activity, negative = inhibition” value was 6.83% (inactive).

Turning to `CCCCn1c(O)c(C(CC)=Nc2ccc(OC)cc2OC)c(=O)[nH]c1=O`, the AC50 is 7.94 µM (active).

Turning to `C[C@]12CC[C@H]3c4ccc(O)cc4CC[C@@H]3[C@H]1CC[C@@H]2OP(=O)(O)O`, the “activity, negative = inhibition” value was 0.528% [at 11.4 µM] (inactive).

In the case of `O=C=Nc1ccc(Cc2ccc(N=C=O)cc2)cc1` (tested in a mixture with another compound), the “activity, negative = inhibition” value was 6.47% [at 11.4 µM] (inactive).

As for `CCOC(=O)[C@@H]1[C@@H]2c3ccccc3-c3ccccc3[C@H]2C[C@H]1O`, the activity, negative = inhibition is -1.52% [at 11.4 µM] (inactive).

Take `O=C1OC(=O)[C@@H]2[C@@H]1[C@@H]1CC[C@H]2O1`: the “activity, negative = inhibition” value is 7.25% (inactive).

Regarding `CC(C)CN1CCC2(CC1)CCN(C(=O)Oc1ccccc1)CC2`, the “activity, negative = inhibition” value was 10.7% (inactive).

For `C=C(CC1(CNP(=O)(c2ccccc2)c2ccccc2)CC1)c1ccccc1`, the AC50 was 3.98 µM (active).

Consider `CC(C)(c1ccc(OC[C@@H]2CO2)cc1)c1ccc(OC[C@H]2CO2)cc1`, for which the “activity, negative = inhibition” value was -15.7% (inactive).

As to `CCC1=C(C[C@H]2NCCc3ccccc32)C[C@@H]2c3cc(OC)c(OC)cc3CCN2C1`, the activity, negative = inhibition was -26.3% [at 11.4 µM] (inactive).

In the case of `CS(=N)(=O)CC[C@@H](N)C(=O)O` (stereo partly drawn), the activity, negative = inhibition result is “inactive”.
